KDM5B inh: blocks human KDM5B histone demethylase activity | Q9UGL1 | KDM5B demethylase, FDH-coupled NADH fluorescence (FDH is formaldehyde dehydrogenase) | Potency, µM (doses to about 57.7 µM), usual class: inhibitors | 2.6% of 220,000 active; active means well fitted inhibition curve with a large enough effect; further: 0% is about no effect; nearly all actives have a fitted effect of over 70% in size
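Coupled FDH/NAD⁺ fluorescence readout. KDM5BΔAP 200 nM final; compound titration, 10 min RT preincubation; substrate mix 12.5 µM H3K4me3, 25 µM 2-OG, 50 µM Fe(II), 100 µM ascorbate, 0.25 mM NAD⁺, 0.25 U/mL FDH; ΔRFU over 30 min.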
* hit, by the source's call; i = inactive. The entries come from a sample that favours hits as a whole. Potency means the concentration at half of the fitted maximal effect.

SMILES	KDM5B inh
Cc1cc(C)nc(-n2nc(C)c3c2NC(=O)CC3c2ccccc2OC(C)C)n1 (stereo not drawn)	i
COc1ccc(-c2nn(-c3ccccc3)cc2CN2CCC(CO)CC2)c(F)c1	i
CCc1nc2cc(N3CCCC(C(=O)NCc4ccccn4)C3)cnc2nc1CC (stereo not drawn)	i
CCc1cccc2c(C(=O)C(=O)NCc3ccc(OC)cc3)c[nH]c12	i
CCCNC(=O)NC(C)(C)C(=O)O	i
Cc1nc2ccc(Cl)cc2cc1C(=O)NCC(=O)N1CCCCC1	i
CCc1ccccc1NC(=O)c1cc2c(Cl)nc3ccccc3c2s1	i
CC(=O)Nc1cccc(-c2cn(C)c(=O)n3cc(CN4CCNC(=O)C4)nc23)c1	i
Cn1cnc2ccc(-c3ccsc3)nc2c1=O	35µM*
Cc1ccc(C2CC2C(=O)O)cc1 (stereo not drawn)	i
Cn1ccnc1CN1C[C@@H]2C[C@H]1C(=O)N(CC1CC1)c1ccccc1O2	i
Cc1cccc(Cn2c(SCCC(=O)O)nc3c2c(=O)[nH]c(=O)n3C)c1	i
CCC(C)c1ccc(C(N)C(C)C)cc1 (stereo not drawn)	i
CCNc1c(NC(=O)Nc2ccccc2Br)c(=O)oc2ccccc12	i
O=C(NCc1cccnc1)c1cc(-c2cccnc2)nc2ccccc12	i
COc1ccc(C)cc1-c1nccc2c(=O)cc(-c3cnn(C)c3)oc12	i
CC(C)C1NC(=O)N(Cc2coc(-c3cccc(F)c3)n2)C1=O (stereo not drawn)	i
Cc1ccc(C(=O)COC(=O)c2ccccc2C(=O)c2ccc(-c3ccccc3)cc2)cc1	i
Cn1c(=O)c2ccnn2c2ccc(C(=O)NCC3CCN(Cc4ccccc4F)CC3)cc21	32µM*
O=C(Nc1ccc(SC(F)F)cc1)c1cc(-c2ccccc2)nc2ccccc12	i
C=CCSc1nc2c(c(=O)[nH]c(=O)n2C)n1CCCCCC	i
CCc1ccc(C(NC(=O)Cn2nc(C)c3ccccc3c2=O)C(C)C)cc1 (stereo not drawn)	i
COc1ccc(CCNC(=O)c2cnc3ccc(C)cn3c2=O)cc1	i
COC(=O)c1ccc(CN)o1	i
O=C(CSc1ncnc2nc[nH]c12)NCc1cccc(Cl)c1	i
SMILES	KDM5B inh
O=C(CSc1nc2cc(Cl)ccc2s1)NC1CCCCCCC1	i
O=[S+]([O-])(c1ccncc1)c1nnn2c1nc(N1CCOCC1)c1ccccc12	i
O=C(c1cccc(C(F)(F)F)c1)N1CCCC(C(=O)N2CCCCCC2)C1 (stereo not drawn)	i
COc1ccc(CNC(=O)CSc2nc(C3CC3)nc3ccccc23)cc1	i
CCCc1nnc(NC(=O)Cn2ccc3ccc(Cl)cc32)s1	i
CC(C)(C)c1ccc(/C=N/NC(=O)Cc2ccc(Br)cc2)cc1	i
CC(=O)Nc1cccc(-c2ccc3c(n2)CN(Cc2ccccc2)C(=O)CO3)c1	i
O=C(/C=C/N1CCOCC1)C(F)(F)F	i
CN(C)c1cccc(-c2cnc(Nc3ccncc3)c3c2CCO3)c1	28µM*
O=C1/C(=C/c2ccc(F)cc2)CCc2ccccc21	i
Cc1cc(C(=O)NNC(=S)Nc2ccccc2)cs1	i
CN1CCN(C(=O)c2ccc(-c3ccc(N4CCSCC4)nc3)cc2)CC1	28µM*
O=C(NC1CCCC1)c1ccc(Br)cc1	i
COc1ccc(C(=O)Nc2ccc3oc(C)nc3c2)c(OC)c1	i
CCNC(=O)N1CCCCCCNC(=O)[C@@H]2C[C@@H](c3nc(-c4cccnc4)no3)C[C@@H]21	i
O=C(CSc1cn(CC(=O)N2CCCC2)c2ccccc12)Nc1cccc(C(F)(F)F)c1	i
CCOc1ccc(-c2nc(CNC(=O)Nc3ccc(C)c(Cl)c3)c(C)o2)cc1	i
COc1ccc(-c2cnc(Nc3ccccc3)c3c2CCO3)cn1	40µM*
CNC(=O)CCn1ncc2cc(OCc3ccccc3-c3ccccc3F)ccc21	i
CSc1cccc(NC(=O)Cn2c(Nc3cc(C)cc(C)c3)nc(C)cc2=O)c1	28µM*
c1ccc2sc([C@H]3CCN(CC4CCCCC4)C3)nc2c1	i
CN(C)c1ccc(C(=O)N2CCN(C(=O)c3ccc(N(C)C)cc3)[C@H](C(=O)N[C@H](Cc3c[nH]c4ccccc34)C(N)=O)C2)cc1	28µM*
CS(=O)(=O)N1CCC(C2CCN(C(=O)c3ccc4nc[nH]c4c3)C2)CC1 (stereo not drawn)	i
O=C1COc2ccc(-c3ccncc3)nc2CN1Cc1ccccc1F	35µM*
CNC(=O)[C@@H]1CN(C(=O)c2cc3ccc(OC)cc3[nH]2)C[C@H]1C1CCN(C)CC1	20µM*
CC(C)CNC(=O)c1nc(-c2ccc3cc[nH]c3c2)no1	i

Compound activity from PubChem.
